In the supplement of paper PMC10338343:
± gives the standard deviation.

test system: EfPiwi piRISC loaded with L1MC piRNA (26 nt); assay: pre-steady-state target cleavage rate (min^-1); auxiliary factor: 500 nM Ephydatia muelleri Gtsf1; guide: L1MC piRNA 5'p-UAACUAAAUACUAUGCAAGCUGUAGG; MIWI and MILI are mouse PIWI proteins and EfPiwi is from a freshwater sponge; tags in brackets are library labels; higher = faster piRNA-guided slicing of the target
Procedure, shortened: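 A transcribed, DNA-blocked target RNA library […] was incubated at 33 °C for 0–8 or 0–960 min with 1 nM active affinity-purified piRISC carrying one synthetic guide, in HEPES–potassium acetate buffer with or without 500 nM GTSF1 partner protein. Uncleaved targets were then sequenced and normalised to depth and to weakly complementary targets. Data from three trials were pooled, with k3 capped at 0.0001 min^-1, and a burst-and-steady-state fit yielded the pre-steady-state cleavage rate.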

Q: For UCCUGGUACAGCUUGCAUAGUAUUUACGUUA, which “pre-steady-state target cleavage rate” value is on record?
A: Its value is 0.00346 ± 0.0025.

Q: Which “pre-steady-state target cleavage rate” value does the source give for UCCUGGAACAGCUAGCAUAGUAUUAAGUUA here?
A: The value was 0.0146 ± 0.0061.

Q: How did the “pre-steady-state target cleavage rate” value turn out when UCCUGGAUCACUUGCAUAGUAUUUAGUUA was run?
A: The value was 0.0567 ± 0.014.

Q: “UCCUGGUACAGCUUGCAUAGUAUUUAGUUC [g2:g24:cont:t1C]” was tested. Which “pre-steady-state target cleavage rate” value did it give?
A: The value was 0.0096 ± 0.0039.

Q: UCCUCACUACAGCUUGCAUAGUAUUUAGUUA was tested. Which “pre-steady-state target cleavage rate” value did it give?
A: The value was 0.0191 ± 0.0067.

Q: How did the “pre-steady-state target cleavage rate” value turn out when UCCUGGAUGAGCUUGCAUCGUAUUUAGUUA was run?
A: Its value is 0.00975 ± 0.0029.

Q: With UCCUACUACAGCUUGCAUAGUAUUUAGUUA as the sequence, how does the “pre-steady-state target cleavage rate” value read?
A: Its value is 0.0579 ± 0.018.

Q: With UCCUGGAUCAGGUUGCAUAGUAUUUAGUUA as the sequence, how does the “pre-steady-state target cleavage rate” value read?
A: Its value is 0.0232 ± 0.0061.

Q: With UCCUGGAUCAGGCUUGCAUAGUAUUUAGUUA as the sequence, how does the “pre-steady-state target cleavage rate” value read?
A: Its value is 0.0132 ± 0.0034.

Q: With UCCUCCUACAGCUUCGAUAGUAUUUAGUUA as the sequence, how does the “pre-steady-state target cleavage rate” value read?
A: The value was 0.0137 ± 0.0042.

Q: How did the “pre-steady-state target cleavage rate” value turn out when UCCUGGAUGUGCUUGCCUAGUAUUUAGUUA was run?
A: Its value is 0.00934 ± 0.0027.

Q: Which “pre-steady-state target cleavage rate” value does the source give for UCCUCCUACAGCUAGCAUAGUAUUAAGUUA here?
A: Its value is 0.00633 ± 0.0029.

Q: Which “pre-steady-state target cleavage rate” value does the source give for UCCUGGUACAGCUUACAUAGUAUUUAGUUA here?
A: Its value is 0.0283 ± 0.0076.

Q: With UCCUGGAUGACCUUGCAUAGUAUUUAGUUA as the sequence, how does the “pre-steady-state target cleavage rate” value read?
A: The value was 0.0113 ± 0.0049.

Q: With UCCUGGAUCAGCUUACAUAGUAUUUAGUUA as the sequence, how does the “pre-steady-state target cleavage rate” value read?
A: Its value is 0.175 ± 0.039.

Q: For UCCUCGUACAGCUUGCAUAGUAUUUAGUAA, which “pre-steady-state target cleavage rate” value is on record?
A: The value was 0.00794 ± 0.0029.

Q: For UCCUCCUACAGCUUGGAAAGUAUUUAGUUA, which “pre-steady-state target cleavage rate” value is on record?
A: Its value is 0.0615 ± 0.013.

Q: Which “pre-steady-state target cleavage rate” value does the source give for UCCUCCAAGAGCUUGCAUAGUAUUUAGUUA here?
A: Its value is 0.0523 ± 0.014.

Q: With UCCUCCUACAGCUUGCCAUAGUAUUUAGUUA as the sequence, how does the “pre-steady-state target cleavage rate” value read?
A: The value was 0.00595 ± 0.0024.

Q: For UCCUGCAACAGCUUGCAUAGUAAUUAGUUA, which “pre-steady-state target cleavage rate” value is on record?
A: The value was 0.00951 ± 0.0021.

Q: UCCUGCUACCAGCUUGCAUAGUAUUUAGUUA was tested. Which “pre-steady-state target cleavage rate” value did it give?
A: The value was 0.0199 ± 0.0059.

Q: For UCCUGCUACAGCUUGCAUAGUAUCUUAGUUA, which “pre-steady-state target cleavage rate” value is on record?
A: The value was 0.00633 ± 0.0017.

Q: How did the “pre-steady-state target cleavage rate” value turn out when UCCUCCUACAGCUUGCCUAGUAUUUAGUUA was run?
A: Its value is 0.0514 ± 0.014.

Q: For UCCUGGUAGAGCUUGCAUAGUAUUUAGUAA, which “pre-steady-state target cleavage rate” value is on record?
A: Its value is 0.00742 ± 0.0038.

Q: UCCUCCAUGAGCUUGCAUAGUAUUUAGUAA was tested. Which “pre-steady-state target cleavage rate” value did it give?
A: Its value is 0.00588 ± 0.0024.

Q: Which “pre-steady-state target cleavage rate” value does the source give for UCCUGGAACAGCAUGCAUAGUAUAUAGUUA here?
A: The value was 0.0106 ± 0.005.

Q: For UCCUGGUACAGCUUGCAUAGUAUCUAGUUA, which “pre-steady-state target cleavage rate” value is on record?
A: The value was 0.004 ± 0.0021.

Q: How did the “pre-steady-state target cleavage rate” value turn out when UCCUGCUACAGCUUGGAUAGUAUUUAGUAA was run?
A: Its value is 0.00465 ± 0.0017.

Q: For UCCUGGAGCAGCUUGCAUAGUAUUUAGUUA, which “pre-steady-state target cleavage rate” value is on record?
A: Its value is 0.101 ± 0.024.

Q: UCCUGGUACCGCUUGCAUAGUAUUUAGUUA was tested. Which “pre-steady-state target cleavage rate” value did it give?
A: The value was 0.00412 ± 0.0035.

Q: How did the “pre-steady-state target cleavage rate” value turn out when UCCUGGAUGUCGAUGCAUAGUAUUUAGUAA was run?
A: The value was 0.00329 ± 0.0032.

Q: UCCUCCUACACGAUGCAUAGUAUUUAGUAA was tested. Which “pre-steady-state target cleavage rate” value did it give?
A: Its value is 0.00453 ± 0.0027.

Q: How did the “pre-steady-state target cleavage rate” value turn out when UCCUGCUACAGCCUUGCAUAGUAUUUAGUUA was run?
A: The value was 0.0116 ± 0.0041.

Q: How did the “pre-steady-state target cleavage rate” value turn out when UCCUCCAACAGCUUGCAUAGUAUUAAGUUA was run?
A: Its value is 0.00502 ± 0.002.

Q: How did the “pre-steady-state target cleavage rate” value turn out when UCCUGGAUCAGCUUGCAUAGUGUUUAGUUA was run?
A: Its value is 0.0156 ± 0.0035.

Q: How did the “pre-steady-state target cleavage rate” value turn out when UCCUGGUACAGCUUGCAUAGUAUUUAGUCA was run?
A: The value was 0.00545 ± 0.0021.

Q: How did the “pre-steady-state target cleavage rate” value turn out when UCCUCCUACACCUUGCAUAGUAUAUAGUUA was run?
A: The value was 0.00711 ± 0.0039.

Q: UCCUCCAACAGCUUGCAUAGUAUUUAGAUA was tested. Which “pre-steady-state target cleavage rate” value did it give?
A: Its value is 0.0051 ± 0.0023.

Q: UCCUCCUACAGCUUCCAAAGUAUUUAGUUA was tested. Which “pre-steady-state target cleavage rate” value did it give?
A: Its value is 0.00527 ± 0.0019.

Q: Which “pre-steady-state target cleavage rate” value does the source give for “UCCUGGUACAGCUUGCAUAGUAUUUAGUUA [g2:g24:cont:t1A]” here?
A: The value was 0.0865 ± 0.024.
